From the supplement of paper PMC7366291
Structures can show the parent of a compound that is named as a salt. ± gives the standard deviation.

Test system: Danio rerio Tg(wt1b:EGFP) embryo, pronephros
Assay: glomerular separation, fold change vs DMSO control; higher = glomeruli further apart (abnormal)
Conditions: 25 µM; exposure: 24-48 hpf
Procedure, shortened: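 Features are reported as fold changes against the mean of same-day DMSO-treated embryos. Before that, values more than 2 SD away from the feature mean were excluded. The embryos, dechorionated Tg(wt1b:EGFP) zebrafish, had been exposed from 24 to 48 hpf at 28.5°C to 25 μM compound in 0.5% DMSO in HEPES-buffered E3 with 0.003% PTU, and distances and angles came from 16 manually set points on maximum projections of dorsal pronephros images in Fiji.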

Row | Compound | glomerular separation
1 | C[C@H](CCC(=O)O)[C@H]1CC[C@H]2[C@@H]3C(=O)C[C@@H]4CC(=O)CC[C@]4(C)[C@H]3CC(=O)[C@]12C [Dehydrocholic acid] | 0.9 ± 0.25
2 | O=C1CC2(CCCC2)CC(=O)N1CCCCN1CCN(c2ncccn2)CC1 [Buspirone hydrochloride] | 0.901 ± 0.35
3 | CC(C)Nc1cccnc1N1CCN(C(=O)c2cc3cc(NS(C)(=O)=O)ccc3[nH]2)CC1 [Delavirdine] | 0.975 ± 0.41
4 | CC(C)(C(=O)c1cccnc1)c1cccnc1 [Metyrapone] | 0.85 ± 0.27
5 | O=C1CCC(N2C(=O)c3ccccc3C2=O)C(=O)N1 (stereo unspecified) [Thalidomide] | 0.439 ± 0.097
6 | C=C1c2c(Cl)ccc(O)c2C(=O)C2=C(O)[C@]3(O)C(=O)C(C(N)=O)=C(O)[C@@H](N(C)C)[C@@H]3[C@@H](O)[C@H]12.O=C(O)c1cc(S(=O)(=O)O)ccc1O [Meclocycline sulfosalicylate] | 1.02 ± 0.24
7 | NCCC[C@H](N)CC(=O)N[C@H]1CNC(=O)[C@H]([C@H]2C[C@H](O)NC(N)=N2)NC(=O)/C(=C/NC(N)=O)NC(=O)[C@H](CO)NC(=O)[C@H](CO)NC1=O [Viomycin sulfate] | 1.23 ± 0.3
8 | O=C(O)CCC(=O)c1ccc(-c2ccccc2)cc1 [Fenbufen] | 6.73 ± 2.4
9 | C=CCOc1ccccc1OCC(O)CNC(C)C (stereo unspecified) [Oxprenolol hydrochloride] | 0.751 ± 0.34
10 | O=C(O)c1cn(-c2ccc(F)cc2)c2cc(N3CCNCC3)c(F)cc2c1=O [Sarafloxacin] | 1.17 ± 0.4
11 | COc1ccc(CC2c3cc(OC)c(OC)cc3CC[N+]2(C)CCC(=O)OCCCCCOC(=O)CC[N+]2(C)CCc3cc(OC)c(OC)cc3C2Cc2ccc(OC)c(OC)c2)cc1OC (stereo unspecified) [Atracurium besylate] | 1.2 ± 0.6
12 | CCOCCn1c(N2CCCN(C)CC2)nc2ccccc21 [Emedastine] | 0.707 ± 0.16
13 | Cn1cnc2c1c(=O)[nH]c(=O)n2C [Theobromine] | 0.91 ± 0.41
14 | COc1ccc([C@@H]2CC(=O)c3c(O)cc(O[C@@H]4O[C@H](CO[C@@H]5O[C@@H](C)[C@H](O)[C@@H](O)[C@H]5O)[C@@H](O)[C@H](O)[C@H]4O)cc3O2)cc1O [Hesperidin] | 0.827 ± 0.15
15 | O=C(OCC(O)CO)c1ccccc1Nc1ccnc2cc(Cl)ccc12 (stereo unspecified) [Glafenine hydrochloride] | 1.05 ± 0.26
16 | COc1ccc(Cl)cc1C(=O)NCCc1ccc(S(=O)(=O)NC(=O)NC2CCCCC2)cc1 [Glibenclamide] | 0.804 ± 0.39
17 | CN(C/C=C/C#CC(C)(C)C)Cc1cccc2ccccc12 [Terbinafine] | 1.03 ± 0.34
18 | CN(C)CCOC1=Cc2ccccc2Sc2ccc(Cl)cc21 [Zotepine] | 0.933 ± 0.24
19 | CN1CCC(=C2c3ccccc3C=Cc3ccccc32)CC1 [Cyproheptadine hydrochloride] | 1.28 ± 0.31
20 | CCn1cc(C(=O)O)c(=O)c2ccc(C)nc21 [Nalidixic acid sodium salt] | 1.31 ± 0.59
21 | CCCc1nc2c(C)cc(-c3nc4ccccc4n3C)cc2n1Cc1ccc(-c2ccccc2C(=O)O)cc1 [Telmisartan] | 1.22 ± 0.41
22 | O=C1NCCN1CCN1CCC(c2cn(-c3ccc(F)cc3)c3ccc(Cl)cc23)CC1 [Sertindole] | 1.45 ± 0.59
23 | CN(C)CCOC(c1ccccc1)c1ccccc1.Cn1c(=O)c2[nH]c(Cl)nc2n(C)c1=O [Dimenhydrinate] | 1.31 ± 0.54
24 | O=c1n(CCCN2CCN(c3cccc(Cl)c3)CC2)nc2ccccn12 [Trazodone hydrochloride] | 1.2 ± 0.34
25 | OCCOCCN1CCN(C(c2ccccc2)c2ccc(Cl)cc2)CC1 (stereo unspecified) [Hydroxyzine dihydrochloride] | 0.754 ± 0.2
26 | COc1ccccc1N1CCN(CCCNc2cc(=O)n(C)c(=O)n2C)CC1 [Urapidil hydrochloride] | 1.09 ± 0.36
